{"source": "PubChem BioAssay AID720504", "about": "(National Center for Advancing Translational Sciences (NCATS), 2013)", "note": "Out of some 360,000 compounds screened, about 10,000 (2.8%) were called active. Another 4% or so got no clear call; they are omitted. The sample holds actives, similar compounds and a random draw of the others, so the mix is not that of the screen. A number with no mark means an inactive call. The call rests on the fitted dose curve; in most records, active means well fitted inhibition curve with a large enough effect; inconclusive means small, poorly fitted or top-dose-only effect; inactive means flat fitted curve, though single readings scatter. On the % scale 0 is the no-effect control and ±100 the full control effect; potency means the concentration at half of the fitted maximal effect.", "data": [{"molecular_target": "Serine/threonine-protein kinase PLK1 (Homo sapiens) (UniProt P53350)", "sequence (P53350 whole entry, looked up, the tested form may be a part)": "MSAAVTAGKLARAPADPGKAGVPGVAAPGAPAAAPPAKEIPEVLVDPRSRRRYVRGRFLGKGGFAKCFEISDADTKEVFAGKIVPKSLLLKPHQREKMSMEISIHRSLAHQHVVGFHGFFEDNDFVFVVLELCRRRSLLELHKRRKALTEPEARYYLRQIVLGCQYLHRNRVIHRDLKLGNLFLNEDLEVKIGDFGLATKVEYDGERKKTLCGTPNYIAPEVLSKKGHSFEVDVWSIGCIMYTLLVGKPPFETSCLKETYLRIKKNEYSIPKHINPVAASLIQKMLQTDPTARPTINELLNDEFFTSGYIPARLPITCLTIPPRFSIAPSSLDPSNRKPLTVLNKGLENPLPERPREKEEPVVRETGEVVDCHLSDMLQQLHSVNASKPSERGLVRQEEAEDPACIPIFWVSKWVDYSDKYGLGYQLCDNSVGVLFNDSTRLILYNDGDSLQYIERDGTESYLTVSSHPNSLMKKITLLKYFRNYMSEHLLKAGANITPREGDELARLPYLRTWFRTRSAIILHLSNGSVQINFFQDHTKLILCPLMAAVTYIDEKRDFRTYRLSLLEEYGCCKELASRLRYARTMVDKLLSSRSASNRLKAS", "test": "qHTS for Inhibitors of PLK1-PDB (polo-like kinase 1 - polo-box domain): Primary Screen; further: nearly all actives have a fitted effect of over 65% in size; on max response, negative = inhibition: series mostly up to about 57 µM", "conditions": "Plk1 PBD binding of FITC phosphopeptide, fluorescence polarization", "units": {"max response, negative = inhibition": "%"}, "values": [{"smiles": "CCOC(=O)N1CCN(C(=O)C[C@@H]2C[C@@]3(C(=O)OC)CC(C)(C)CC=C3N(Cc3ccco3)C2=O)CC1", "max response, negative = inhibition": 2.41}, {"smiles": "CCCCC[C@@H]1C=C(C(=O)OCC)[C@H](c2ccccc2)N1S(=O)(=O)c1ccc(C)cc1", "max response, negative = inhibition": -0.281}, {"smiles": "O=C(NC(c1ccc(-c2ccccc2)cc1)c1cnccn1)C1CCN(CCOc2ccc(Cl)cc2Cl)CC1", "note": "(stereo unspecified)", "max response, negative = inhibition": -2.44}, {"smiles": "O=C(OCc1ccc([N+](=O)[O-])cc1)C1CC(=O)N(Cc2ccccc2Cl)C1", "note": "(stereo unspecified)", "Potency": "29.9 µM (active)"}, {"smiles": "O=C(C1CCCO1)N1CCN(C(=O)C23CC4CC(CC(C4)C2)C3)CC1", "note": "(stereo unspecified)", "max response, negative = inhibition": -0.452}, {"smiles": "CC(C)(C)S(=O)N1Cc2cc(C(=O)NCCCN3CCOCC3)nc(-c3cccc(-c4cc5ccccc5o4)c3)c2[C@H]1CCO", "note": "(stereo partly specified)", "max response, negative = inhibition": -5.28}, {"smiles": "NC(=O)C1(N2CCCCC2)CCN(C(=S)Nc2ccc(Cl)cc2)CC1", "max response, negative = inhibition": 1.24}, {"smiles": "CC1(C(=O)NCc2ccccc2)CSCC(=O)N1CCCN1CCOCC1", "note": "(stereo unspecified)", "max response, negative = inhibition": 6.34}, {"smiles": "COC(=O)c1ccc(CN2C(=O)C(Cc3ccccc3)ON=C2c2ncccc2C)o1", "note": "(stereo unspecified)", "max response, negative = inhibition": 5.05}, {"smiles": "Cc1nn(-c2ccccc2)c(Cl)c1/C=C/C(=O)c1ccc(O)cc1", "max response, negative = inhibition": -17.2}, {"smiles": "O=C(CSc1ccccc1)Nc1cccc(S(=O)(=O)N2CCOCC2)c1", "Potency": "23.8 µM (active)"}, {"smiles": "CC(C)c1nc(SCC(=O)Nc2cccc(C(=O)O)c2)c2c3c(sc2n1)CCCC3", "Potency": "42.3 µM (active)"}, {"smiles": "COc1ccc(CCNC(=O)CS(=O)(=O)Cc2nc(-c3ccc(C)cc3)oc2C)cc1OC", "max response, negative = inhibition": -18.7}, {"smiles": "CCc1ccc(C2C(C#N)=C(N)N(N3CCOCC3)C3=C2C(=O)CC(C)(C)C3)s1", "note": "(stereo unspecified)", "Potency": "26.7 µM (active)"}, {"smiles": "COc1ccc(S(=O)(=O)N2CCCCC2c2cc(C(=O)NCc3ccc(F)cc3)no2)cc1", "note": "(stereo unspecified)", "max response, negative = inhibition": 4.51}, {"smiles": "COCCNC(=S)Nc1cc(S(=O)(=O)N2CCOCC2)ccc1N1CCCCC1", "Potency": "2.99 µM (active)"}, {"smiles": "COc1ccc(-c2cc(=O)oc3cc(OCC(=O)N[C@@H](Cc4c[nH]c5ccccc45)C(=O)O)ccc23)cc1", "max response, negative = inhibition": -6.27}, {"smiles": "COc1ccccc1Cc1c(-c2ccc(Cl)cc2)nc2ccc(Cl)cn12", "max response, negative = inhibition": -19.7}, {"smiles": "Cc1cc(Br)cn2c(Cc3ccccc3C(F)(F)F)c(-c3ccc(Cl)cc3)nc12", "max response, negative = inhibition": 2.92}, {"smiles": "CCOc1ccc(S(=O)(=O)NCCC(=O)NNC(=O)c2ccc(F)cc2)cc1", "max response, negative = inhibition": -14.6}, {"smiles": "COC(=O)c1ccc2nc(-c3cccc(Br)c3)c(Cc3ccc(OC)cc3C)n2c1", "max response, negative = inhibition": -4.35}, {"smiles": "CC(C)Sc1nnc([C@H](Cc2ccccc2)NC(=O)OC(C)(C)C)o1", "Potency": "23.8 µM (active)"}, {"smiles": "O=C(COC(=O)/C=C/c1cn(-c2ccccc2)nc1-c1cccnc1)Nc1ccc(Cl)cc1Cl", "max response, negative = inhibition": 13.1}, {"smiles": "O=C(c1ccc(S(=O)(=O)c2ccccc2)cc1)N1CCCCCC1", "max response, negative = inhibition": -6.16}, {"smiles": "COc1cc(NC(=O)C2=C(C)OCCS2)c(Cl)cc1C(=O)NCCCN1CCCC(C)C1", "note": "(stereo unspecified)", "max response, negative = inhibition": -4.33}, {"smiles": "CC(=O)N1Cc2cc(C(=O)NCc3cccc(F)c3)nc(-c3cccc(C4=CCCCC4)c3)c2[C@H]1CCO", "max response, negative = inhibition": -9.42}, {"smiles": "CC(=O)NS(=O)(=O)c1ccc(NC(=O)/C=C/c2ccccc2Cl)cc1", "Potency": "29.9 µM (active)"}, {"smiles": "Cc1cccc(CN2CCN(C3CN(Cc4cn(Cc5cc(C)cc(C)c5)nn4)S(=O)(=O)C3)CC2)c1", "note": "(stereo unspecified)", "max response, negative = inhibition": -3.6}, {"smiles": "CC(C)Sc1ncnc2c1cnn2-c1ccccc1", "max response, negative = inhibition": 2.81}, {"smiles": "Cc1ccccc1S(=O)(=O)Cc1ccc(C(=O)NCCN2CCCCC2C)o1", "note": "(stereo unspecified)", "max response, negative = inhibition": 1.66}, {"smiles": "Cc1noc(C)c1NC(=O)N(C)C[C@@H]1Oc2cc(Br)ccc2S(=O)(=O)N([C@@H](C)CO)C[C@H]1C", "max response, negative = inhibition": 2.61}, {"smiles": "CSc1ncnc2c1ncn2CCCNCC(C)c1ccccc1", "note": "(stereo unspecified)", "max response, negative = inhibition": 1.77}, {"smiles": "CC1CCN(c2oc(-c3ccccc3F)nc2C#N)CC1", "max response, negative = inhibition": 1.03}, {"smiles": "O=C(NC(=S)Nc1ccc(NC(=O)c2cccs2)cc1)c1ccc([N+](=O)[O-])cc1", "max response, negative = inhibition": -4.47}, {"smiles": "Cc1cc(/C=C2/NC(=O)NC2=O)c(C)n1-c1cccnc1", "max response, negative = inhibition": 2.71}, {"smiles": "Cc1sc(NC(=O)c2ccc3ncsc3c2)c(C(N)=O)c1C", "max response, negative = inhibition": -11}, {"smiles": "CCC(=O)N1Cc2cc(C(=O)NCc3cccc(F)c3)nc(-c3cccc(C4=CCCC4)c3)c2[C@H]1CCO", "max response, negative = inhibition": -10.3}, {"smiles": "COc1cc(F)ccc1-c1cc(C(=O)NCC2CCCCC2)[nH]n1", "max response, negative = inhibition": 1.4}, {"smiles": "CN(C)C1CN(Cc2cn(Cc3ccccc3)nn2)S(=O)(=O)C1", "note": "(stereo unspecified)", "max response, negative = inhibition": -9.56}, {"smiles": "Cc1ccc(C)c(C(O)c2ncc(-c3cccc4ccccc34)[nH]2)c1", "note": "(stereo unspecified)", "max response, negative = inhibition": -3.49}, {"smiles": "CC1(C(=O)NCc2ccccc2)CSCC(=O)N1CCCn1ccnc1", "note": "(stereo unspecified)", "max response, negative = inhibition": -0.172}, {"smiles": "COc1ccc2[nH]c3c(C)c4cc[n+](C)cc4c(C)c3c2c1", "max response, negative = inhibition": -4.23}, {"smiles": "N#CCCN(C(=S)Nc1ccc(Cl)c(Cl)c1)C1CCCCC1", "max response, negative = inhibition": -9.12}, {"smiles": "CCOc1ccc(N2CC(C(=O)NCc3ccccn3)CC2=O)cc1", "note": "(stereo unspecified)", "max response, negative = inhibition": 6.65}, {"smiles": "COc1ccc(C(=O)NCc2nnc(SCCOc3ccccc3)n2C)cc1", "Potency": "16.8 µM (active)"}, {"smiles": "CC1=C(C(=O)N(C(C)C)C(C)C)CC(CC(=O)NCCCCc2ccccc2)C(=O)N1CCC1=CCCCC1", "note": "(stereo unspecified)", "max response, negative = inhibition": 1.49}, {"smiles": "Cc1ccc(CNC(=O)Cc2cn(C)c3ccccc23)cc1", "max response, negative = inhibition": -3.92}, {"smiles": "CCCCc1nc2ccc(F)cc2cc1C", "max response, negative = inhibition": -7.86}, {"smiles": "CC1(C)OC(=O)C2=C(C[C@@H](C3CCCC3)O[C@@H]2c2ccc(Cl)cc2)O1", "max response, negative = inhibition": 2.05}, {"smiles": "Cc1ccc2cccc([N+](=O)[O-])c2n1", "max response, negative = inhibition": 2.99}, {"smiles": "CC(C)c1cc(C(=O)N(C)C2CCCN(Cc3ccccc3F)C2)n(C)n1", "note": "(stereo unspecified)", "max response, negative = inhibition": -5.2}, {"smiles": "CNc1ccc(SC#N)cc1", "Potency": "23.8 µM (active)"}, {"smiles": "CCCCCc1c(Cc2ccccc2)ncn1CCc1ccccc1OC", "max response, negative = inhibition": -12.9}, {"smiles": "O=C(Nc1nc(-c2ccco2)c(-c2ccco2)s1)c1ccco1", "max response, negative = inhibition": -24.5}, {"smiles": "NS(=O)(=O)c1ccc(CNC(=O)c2cccc(Oc3ccccc3)c2)cc1", "max response, negative = inhibition": -1.88}, {"smiles": "COC(=O)c1sc(=S)n(-c2ccccc2)c1N", "Potency": "10 µM (active)"}, {"smiles": "COC(=O)c1nc(NC(=O)c2ccc(Cl)cc2)n[nH]1", "Potency": "26.7 µM (active)"}, {"smiles": "CC1(C)CC(=O)C=C(c2ccccc2CO)C1=O", "max response, negative = inhibition": -0.138}, {"smiles": "CN(C(=O)COC(=O)Cc1ccccc1[N+](=O)[O-])C1CCS(=O)(=O)C1", "note": "(stereo unspecified)", "max response, negative = inhibition": 1.07}, {"smiles": "CC(=O)Nc1cccc(-c2ccnc3c2CC(C)(C(=O)NCc2ccco2)O3)c1", "note": "(stereo unspecified)", "max response, negative = inhibition": -8.18}, {"smiles": "COc1ccc(C(C[N+](=O)[O-])n2nc(C)cc2C)cc1", "note": "(stereo unspecified)", "Potency": "26.7 µM (active)"}, {"smiles": "CCc1ccc([C@@H]2CC(=O)[C@@H]3CN(S(=O)(=O)c4ccc(C)cc4)[C@H](c4ccc(Cl)cc4)C[C@@H]3N2S(=O)(=O)c2ccc(C)cc2)cc1", "max response, negative = inhibition": 3.16}, {"smiles": "Cc1ccc(NC(=O)c2ccco2)cc1", "max response, negative = inhibition": -4.07}, {"smiles": "Cn1c(=O)c([N+](=O)[O-])c(Oc2ccccc2)c2ccccc21", "Potency": "23.8 µM (active)"}, {"smiles": "COc1ccc(CNC(=O)C(C)n2nc(C)c3c(C)n(-c4ccccc4)nc3c2=O)c(OC)c1", "note": "(stereo unspecified)", "Potency": "26.7 µM (active)"}, {"smiles": "Cc1cc(C)c([N+](=O)[O-])cc1-c1ccc(/C=N/NC(=O)c2nonc2N)o1", "max response, negative = inhibition": 0.266}, {"smiles": "CN(C)c1cccc(NC(=O)c2ccc(-c3ccc(F)c(F)c3)c3ccoc23)c1", "max response, negative = inhibition": -11}, {"smiles": "O=C(Nc1ccccc1)c1nnsc1S(=O)(=O)c1ccc(Cl)cc1", "Potency": "4.74 µM (active)"}, {"smiles": "CCN1CCC2(CC1)N=C(c1ccc(F)cc1)C(=S)N2C(=O)c1ccc(C)cc1", "Potency": "15 µM (active)"}, {"smiles": "CCCC(=O)N1CCC1(C)C(=O)Nc1ccc(-n2cncn2)cc1", "note": "(stereo unspecified)", "max response, negative = inhibition": -11.3}, {"smiles": "O=C(Nc1ccc(Cl)cc1)c1csc([C@@H]2O[C@H](CO)[C@H](O)[C@H](O)[C@H]2O)n1", "max response, negative = inhibition": 2.4}, {"smiles": "CCc1ccc(N(C(=O)c2csnn2)C(C(=O)NC2CCCCC2)c2ccncc2)cc1", "note": "(stereo unspecified)", "max response, negative = inhibition": -3.61}, {"smiles": "O=C(Nc1ccccc1)c1cc2ccccc2[nH]1", "max response, negative = inhibition": 0}, {"smiles": "CC1(C(=O)O)CCN1C(=O)/C=C/c1ccccc1", "note": "(stereo unspecified)", "max response, negative = inhibition": -4.73}, {"smiles": "CN(C)/C=C1/Nc2ccccc2C1=O", "Potency": "26.7 µM (active)"}, {"smiles": "O=c1cc(CN2CCCCCCC2)c2c(ccc3ccccc32)o1", "max response, negative = inhibition": -3.34}, {"smiles": "COc1cccc(Nc2nnc(SCC(=O)N3CC(C)OC(C)C3)s2)c1", "note": "(stereo unspecified)", "max response, negative = inhibition": 1.98}, {"smiles": "O=C(Nc1ccc(N2CCOCC2)cc1)c1ccc(-c2ccccc2[N+](=O)[O-])o1", "max response, negative = inhibition": -4.38}, {"smiles": "CC1(c2cccc(Br)c2)NC(=O)N(CC(=O)NCCC2=CCCCC2)C1=O", "note": "(stereo unspecified)", "max response, negative = inhibition": -9.46}, {"smiles": "COC(=O)[C@@]12C[C@@H](CC(=O)NCCCCc3ccccc3)C(=O)N(CCc3ccc(OC)c(OC)c3)C1=CCC(C)(C)C2", "max response, negative = inhibition": -6.86}, {"smiles": "CCCOc1ccc(F)cc1-c1cc(C(=O)Nc2ccc(F)c(Cl)c2)[nH]n1", "max response, negative = inhibition": 0.655}, {"smiles": "COC(=O)c1ccc(/C=C2/C(=O)Oc3ccccc32)cc1", "max response, negative = inhibition": -0.125}, {"smiles": "Cn1c(=O)c(C(=O)Nc2ncccn2)c(O)c2ccccc21", "Potency": "8.44 µM (active)"}, {"smiles": "Cc1ccc(S(=O)(=O)N2[C@@H](c3cccc(Cl)c3)C(C(=O)O)=CC[C@H]2c2ccc(Cl)c(Cl)c2)cc1", "Potency": "21.2 µM (active)"}, {"smiles": "COc1ccc(N(C)C(=O)CCS(=O)(=O)c2cccc3nsnc23)cc1", "max response, negative = inhibition": -20.6}, {"smiles": "CC(=O)N1C[C@@H](CO)[C@@H](N(C)C(=O)c2ccco2)C[C@H]1c1ccccc1", "max response, negative = inhibition": -12.5}, {"smiles": "C=CCC[C@H](CCCCC)OC(=O)/C=C/[C@H](O)[C@@H](O)C[C@@H](O)CC=C", "max response, negative = inhibition": -13.7}, {"smiles": "CC(=O)Nc1ccc2nc(NC(=O)CS(=O)(=O)c3ccc(F)cc3)sc2c1", "max response, negative = inhibition": -4.56}, {"smiles": "COc1ccnc2c1c(=O)n(Cc1cccc(F)c1)c(=O)n2C", "max response, negative = inhibition": -8.75}, {"smiles": "CC(=O)c1ccc(-c2cnc3c(NC=O)cc(-c4cccc(NS(C)(=O)=O)c4)cn23)cc1", "max response, negative = inhibition": 2.12}, {"smiles": "O=S(=O)(NC1CCCCC1N1CCCCC1)c1ccc(Cl)cc1", "note": "(stereo unspecified)", "max response, negative = inhibition": 3.73}]}]}
